Experiment [1] concerns the target Glucocorticoid receptor (Homo sapiens) (UniProt P04150). Kind of experiment: GR-GFP Redistribution (AID 450;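 active means compounds whose dose series gives a full or clear partial fitted curve of increased nuclear translocation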; further: potency means the concentration at half of the fitted maximal effect). As to conditions: U2OS GR-GFP nuclear translocation, laser cytometry, 2 h.
The target is the same in experiment [2]. Kind of experiment: GR-EFC Redistribution (AID 451; calls by dose curve; further: potency means the concentration at half of the fitted maximal effect). Conditions: CHO-K1 GR-EFC translocation, beta-gal luminescence, 2 h. Put shortly:
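Translocation of GR-ED fusion to nuclear EA restores b-gal, read by luminescence after 1 h room-temperature detection. Engineered CHO-K1 biosensor cells, 1,000/well, exposed 2 h at 37 C to titrations up to 46 uM final.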

The target in experiment [3] is 3',5'-cyclic-AMP phosphodiesterase 4B (Homo sapiens) (UniProt Q07343). Kind of experiment: qHTS Assay for Inhibitors of PDE-IV (AID 607; active means well fitted activation curve with a large enough effect in the main read-out, with a control signal flat, not every such curve was filed as active; further: % of control where 0% means no effect). The method, boiled down: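 The readout is membrane depolarisation from a cAMP-sensing CNG channel, detected with a potential dye at ex 535/em 590. Cells were HEK293-derived (endogenous PDE-IV) at 1000 cells/well, titrated up to 22.9 uM final.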
3',5'-cyclic-AMP phosphodiesterase 4B (Homo sapiens), sequence (Q07343 whole entry, looked up): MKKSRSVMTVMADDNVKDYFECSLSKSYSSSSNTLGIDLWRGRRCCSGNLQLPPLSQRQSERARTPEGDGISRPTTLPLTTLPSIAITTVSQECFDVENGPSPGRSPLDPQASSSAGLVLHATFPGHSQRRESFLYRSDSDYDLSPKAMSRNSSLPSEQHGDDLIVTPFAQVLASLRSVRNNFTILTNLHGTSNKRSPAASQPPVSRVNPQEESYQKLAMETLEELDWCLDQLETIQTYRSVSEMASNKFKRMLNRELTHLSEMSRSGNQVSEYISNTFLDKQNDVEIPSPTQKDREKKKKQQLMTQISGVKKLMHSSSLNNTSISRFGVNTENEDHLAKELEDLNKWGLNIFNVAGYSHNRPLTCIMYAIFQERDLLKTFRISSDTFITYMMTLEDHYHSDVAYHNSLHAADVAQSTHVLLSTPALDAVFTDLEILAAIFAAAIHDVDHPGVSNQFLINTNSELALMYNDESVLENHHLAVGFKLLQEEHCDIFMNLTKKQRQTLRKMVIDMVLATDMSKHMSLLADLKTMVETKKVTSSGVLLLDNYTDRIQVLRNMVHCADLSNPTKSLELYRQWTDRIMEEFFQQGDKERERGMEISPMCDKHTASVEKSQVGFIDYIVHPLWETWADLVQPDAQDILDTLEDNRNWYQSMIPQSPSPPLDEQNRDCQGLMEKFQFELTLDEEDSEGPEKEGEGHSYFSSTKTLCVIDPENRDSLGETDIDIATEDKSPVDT

Experiment [4] has as its target Cytochrome P450 2C19 (Homo sapiens) (UniProt P33261). Kind of experiment: qHTS Assay for Inhibitors and Substrates of Cytochrome P450 2C19 (AID 899). Further: potency means the concentration at half of the fitted maximal effect; nearly all actives have a fitted effect of over 60% in size. Put shortly: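 Luminescence readout of luciferin formed from 10uM Luciferin-H EGE (KM level) by 5 nM CYP2C19 in 50mM KPO4. 60 min NADPH-driven reaction at 37C after 10 min compound preincubation; data scaled to 57uM ketoconazole inhibition.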

In experiment [5] the target is Ubiquitin carboxyl-terminal hydrolase 1 (Homo sapiens) (UniProt O94782). Kind of experiment: Inhibitors of USP1/UAF1: Pilot qHTS (AID 504865). Further: nearly all actives have a fitted effect of over 35% in size. Further: potency means the concentration at half of the fitted maximal effect. The method, boiled down: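 Deubiquitinase activity followed as kinetic rhodamine fluorescence release from 150 nM Ub-Rho. 1 nM USP1/UAF1 with compound, after 15 min room-temperature preincubation, in HEPES pH 7.8 buffer containing TCEP, EDTA, BSA and Tween-20.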
Ubiquitin carboxyl-terminal hydrolase 1 (Homo sapiens), sequence (O94782 whole entry, looked up): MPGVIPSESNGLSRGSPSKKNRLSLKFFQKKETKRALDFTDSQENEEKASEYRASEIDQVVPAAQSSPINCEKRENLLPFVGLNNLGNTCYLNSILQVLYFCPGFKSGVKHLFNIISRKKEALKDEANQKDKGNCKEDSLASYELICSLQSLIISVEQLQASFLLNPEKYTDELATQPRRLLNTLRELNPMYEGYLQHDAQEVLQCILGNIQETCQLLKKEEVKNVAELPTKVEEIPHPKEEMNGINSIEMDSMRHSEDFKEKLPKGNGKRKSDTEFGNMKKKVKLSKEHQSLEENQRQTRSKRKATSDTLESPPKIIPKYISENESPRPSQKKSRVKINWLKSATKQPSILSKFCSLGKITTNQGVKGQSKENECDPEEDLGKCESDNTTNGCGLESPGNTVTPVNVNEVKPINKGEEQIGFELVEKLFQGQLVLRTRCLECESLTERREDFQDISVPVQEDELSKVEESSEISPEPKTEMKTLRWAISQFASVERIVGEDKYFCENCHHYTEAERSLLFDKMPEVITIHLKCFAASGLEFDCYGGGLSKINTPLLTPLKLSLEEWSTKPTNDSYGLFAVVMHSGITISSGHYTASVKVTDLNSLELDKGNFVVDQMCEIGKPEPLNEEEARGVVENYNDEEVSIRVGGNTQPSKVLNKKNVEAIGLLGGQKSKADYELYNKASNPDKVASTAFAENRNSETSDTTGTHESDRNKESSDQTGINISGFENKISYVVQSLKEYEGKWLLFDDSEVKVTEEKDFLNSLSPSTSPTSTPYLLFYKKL

Experiment [6] concerns the target DNA dC->dU-editing enzyme APOBEC-3G (Homo sapiens) (UniProt Q9HC16). The experiment is described as follows: qHTS for inhibitors of Vif-A3G interactions: Validation (AID 588379). Further: 0% is about no effect. Put shortly: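 HeLa cells stably expressing Vif and A3G-eYFP, 700 cells/well, incubated overnight at 37 deg C, then exposed to compound overnight at 37 deg C. Inhibition of Vif-mediated degradation read as increased yellow fluorescence (Ex 488/Em 500-530) by laser-scanning cytometry.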

Experiment [7] has as its system Zika virus NS2B-NS3 protease. Kind of experiment: Primary screen GU AMC qHTS for Zika virus inhibitors (AID 1347154).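 Further: 0% = no-inhibitor control and -100% = no-enzyme control; nearly all actives have a fitted effect of over 70% in size.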 The method, boiled down:
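Fluorogenic AMC-substrate cleavage by noncovalent NS2B-NS3 protease complex (25 nM, pH 8.0 Tris buffer with Tween 20) followed for 15 minutes at room temperature (~20% conversion). Percent inhibition from ex340/em450 signal change, fitted by 4-parameter Hill equation.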

Experiment [8] is described as follows: Primary qHTS for small molecule stabilizers of the endoplasmic reticulum resident proteome: Secreted ER Calcium Modulated Protein (SERCaMP) assay (AID 1508630). Further: on the % scale 0 is the no-effect control and ±100 the full control effect. Put shortly:
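GLuc-SERCaMP-expressing SH-SY5Y cells, pretreated 16 h with compound, are challenged with thapsigargin to empty ER calcium stores; after 4 h, coelenterazine is added directly to the medium and luminescence is imaged.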

The target of experiment [9] is Mitogen-activated protein kinase 10 (Mus musculus) (UniProt Q61831). Kind of experiment: JNK3 AlphaScreen Assay (AID 530; active means well fitted curve in either direction with a large enough effect, not every such curve was filed as active;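 further: kinase came from lysate of stimulated human HepG2 cells; signal reports phosphorylation of biotinylated GST-cJun 1-79 at Ser73 with 10 µM ATP; on the % scale 0 is the no-effect control and ±100 the full control effect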). The method, boiled down:
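Room-temperature AlphaScreen kinase assay; pre-activated HepG2 lysate as JNK3 source, biotin-GST-cJun(1-79) substrate, 10 uM ATP, compound 15 min preincubation.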

The target in experiment [10] is Cytochrome P450 3A4 (Homo sapiens) (UniProt P08684). The experiment is described as follows: qHTS Assay for Activators of Cytochrome P450 3A4 (AID 885). Further: nearly all actives have a fitted effect of over 65% in size. The method, boiled down: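 Steps: enzyme/substrate mix dispensed; compound added, 10 min RT; NADPH regeneration solution added, 60 min RT; luciferin detection buffer stops reaction; 20 min later luminescence measured.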
Cytochrome P450 3A4 (Homo sapiens), sequence (P08684 whole entry, looked up): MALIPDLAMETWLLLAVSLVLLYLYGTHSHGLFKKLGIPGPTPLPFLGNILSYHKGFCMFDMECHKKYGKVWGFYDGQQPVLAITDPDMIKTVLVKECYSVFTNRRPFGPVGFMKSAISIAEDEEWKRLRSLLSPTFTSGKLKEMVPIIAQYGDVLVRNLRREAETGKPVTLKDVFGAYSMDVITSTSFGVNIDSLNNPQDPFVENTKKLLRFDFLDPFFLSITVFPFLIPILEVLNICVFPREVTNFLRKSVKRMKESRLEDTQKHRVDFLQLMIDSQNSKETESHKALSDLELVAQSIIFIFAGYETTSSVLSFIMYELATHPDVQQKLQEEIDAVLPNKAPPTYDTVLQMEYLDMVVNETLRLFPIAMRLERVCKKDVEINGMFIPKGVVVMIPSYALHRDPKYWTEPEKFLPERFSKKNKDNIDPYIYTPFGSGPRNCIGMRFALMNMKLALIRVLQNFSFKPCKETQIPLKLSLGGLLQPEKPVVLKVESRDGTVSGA

A short description of experiment [11]: AP1 Signaling Pathway (AID 357; active means well fitted curve in either direction with a large enough effect, not every such curve was filed as active;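 further: ME-180 reporter cells stimulated with EGF at its EC50 level; on the % scale 0 is the no-effect control and ±100 the full control effect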). As to conditions: ME-180 AP-1-bla reporter, EGF-induced, beta-lactamase ratio, 5 h; at 17.2 µM (top of the series). Put shortly: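 Modulation of EGF-driven AP-1 transcription was assessed with a beta-lactamase reporter in ME-180 cells. Compound and EC50 EGF were co-incubated 5 hours at 37 °C before 2.5-hour CCF4 loading at room temperature and dual-emission reading.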

A short description of experiment [12]: NFAT Signaling Pathway (AID 444; active means well fitted curve in either direction with a large enough effect, not every such curve was filed as active;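 further: carbachol stimulus at about its EC50 of 1 µM final; on the % scale 0 is the no-effect control and ±100 the full control effect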). As to conditions: Jurkat NFAT-bla M1, carbachol, beta-lactamase ratio, 5 h; at 17.2 µM (top of the series). The method, boiled down: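 Read-out: CCF4 FRET ratio (460 nm/530 nm) after 1 h RT dye loading, used for %activity and AC50 from titration series. Cells: Jurkat NFAT-β-lactamase/M1 line, treated with compound plus 1 uM carbachol for 5 h, 37 °C.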

Experiment [13] in a line: Stat Signaling Pathway (AID 446; active means well fitted curve in either direction with a large enough effect, not every such curve was filed as active). As to conditions: ME-180 SIE beta-lactamase reporter, IL-6 stimulated, 5 h; at 17.2 µM (top of the series). The method, boiled down: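 Screening format detects activators and inhibitors alike: ME-180 SIE-bla cells stimulated at 40 pM IL-6 for 5 hrs with compound, then dual-emission beta-lactamase read at 405 nm excitation.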
Experiment [14] in a line: qHTS Assay for Lipid Storage Modulators (AID 1519; calls by dose curve). Conditions: Drosophila S3 cells, BODIPY lipid droplet/cell ratio, laser cytometry, cells loaded with oleic acid. The method, boiled down: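 Cells seeded at 5,000 per well were treated with compounds over a concentration series and loaded with oleic acid (400 uM, as added). Lipid droplet fluorescence (488 nm excitation, 500-530 nm channel) was read by laser-scanning cytometry and normalized to 20 uM Triacsin C.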

Experiment [15] can be described thus: qHTS profiling of the MIPE4 collection as inhibitors of Plasmodium falciparum (DD2) proliferation (AID 743345; call rule not given here). Conditions: P. falciparum Dd2 in erythrocytes, SYBR Green DNA, 72 h; at 28.5 µM (top of the series). The method, boiled down: (§1)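 Erythrocytes infected with P. falciparum (0.3% parasitemia, 2.5% hematocrit) incubated with compounds 72 h at 37 C, 5% CO2. Lysis with saponin/Triton buffer containing SYBR Green I, overnight at room temperature in the dark; DNA fluorescence (485/535 nm) normalised to 0.29 uM artemisinin and DMSO.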

Experiment [16] in a line: qHTS profiling of the MIPE4 collection as inhibitors of Plasmodium falciparum (HB3) proliferation (AID 743347; call rule not given here;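 further: plate controls were DMSO vehicle wells for no effect and artemisinin wells for full effect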). As to conditions: P. falciparum HB3 in erythrocytes, SYBR Green DNA, 72 h; at 28.5 µM (top of the series). Put shortly:
as §1

In experiment [17] the target is Cytochrome P450 1A2 (Homo sapiens) (UniProt P05177). Kind of experiment: p450-cyp1a2 (AID 410; calls by dose curve;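 further: -100% = full effect of reference inhibitor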). The method, boiled down:
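Inhibition was calculated relative to 57 uM furafylline (full inhibition). The reaction used human CYP1A2 at 20nM with Luciferin-ME at its Km, 100uM, driven by an NADPH-regenerating system for 60 min at room temperature.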

For experiment [18], the target named is Cytochrome P450 2D6 (Homo sapiens) (UniProt P10635). The experiment is described as follows: qHTS Assay for Inhibitors and Substrates of Cytochrome P450 2D6 (AID 891). Further: potency means the concentration at half of the fitted maximal effect; nearly all actives have a fitted effect of over 60% in size. The method, boiled down:
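Human CYP2D6 (5 nM) with 30 uM Luciferin-ME EGE (at Km) in 100 mM KPO4, compound preincubated 10 min, then NADPH regeneration system for 60 min at room temperature. Luciferin read by luminescence; normalized to 1.43 uM quinidine.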

The mark [19] stands for this setting: measured here: cell count channel max response.
Setting [20] is: measured here: lipid channel max response.

“And” between values parts separate entries of the source, which are not always exact repeats. Equal entries are not always repeated. Inconclusive results are not listed. The source made the active and inactive calls. Unless noted, the call rests on the fitted dose curve; in most records, active means well fitted curve in the direction sought with a large enough effect; inconclusive means small, poorly fitted or top-dose-only effect, or another doubt; inactive means no such curve, though single readings can be large; an effect the other way counts as inactive or inconclusive.

DNA dC->dU-editing enzyme APOBEC-3G (Homo sapiens), sequence (Q9HC16 whole entry, looked up): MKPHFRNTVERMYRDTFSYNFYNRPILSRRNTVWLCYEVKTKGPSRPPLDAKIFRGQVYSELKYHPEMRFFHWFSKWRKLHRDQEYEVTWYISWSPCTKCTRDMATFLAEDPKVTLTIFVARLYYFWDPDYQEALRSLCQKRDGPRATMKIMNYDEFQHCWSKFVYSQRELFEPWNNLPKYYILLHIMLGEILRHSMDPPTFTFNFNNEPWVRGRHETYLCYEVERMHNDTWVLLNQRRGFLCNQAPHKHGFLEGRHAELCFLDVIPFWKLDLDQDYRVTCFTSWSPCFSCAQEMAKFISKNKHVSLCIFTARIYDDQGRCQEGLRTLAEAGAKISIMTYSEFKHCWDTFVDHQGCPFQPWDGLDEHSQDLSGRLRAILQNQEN
Glucocorticoid receptor (Homo sapiens), sequence (P04150 whole entry, looked up): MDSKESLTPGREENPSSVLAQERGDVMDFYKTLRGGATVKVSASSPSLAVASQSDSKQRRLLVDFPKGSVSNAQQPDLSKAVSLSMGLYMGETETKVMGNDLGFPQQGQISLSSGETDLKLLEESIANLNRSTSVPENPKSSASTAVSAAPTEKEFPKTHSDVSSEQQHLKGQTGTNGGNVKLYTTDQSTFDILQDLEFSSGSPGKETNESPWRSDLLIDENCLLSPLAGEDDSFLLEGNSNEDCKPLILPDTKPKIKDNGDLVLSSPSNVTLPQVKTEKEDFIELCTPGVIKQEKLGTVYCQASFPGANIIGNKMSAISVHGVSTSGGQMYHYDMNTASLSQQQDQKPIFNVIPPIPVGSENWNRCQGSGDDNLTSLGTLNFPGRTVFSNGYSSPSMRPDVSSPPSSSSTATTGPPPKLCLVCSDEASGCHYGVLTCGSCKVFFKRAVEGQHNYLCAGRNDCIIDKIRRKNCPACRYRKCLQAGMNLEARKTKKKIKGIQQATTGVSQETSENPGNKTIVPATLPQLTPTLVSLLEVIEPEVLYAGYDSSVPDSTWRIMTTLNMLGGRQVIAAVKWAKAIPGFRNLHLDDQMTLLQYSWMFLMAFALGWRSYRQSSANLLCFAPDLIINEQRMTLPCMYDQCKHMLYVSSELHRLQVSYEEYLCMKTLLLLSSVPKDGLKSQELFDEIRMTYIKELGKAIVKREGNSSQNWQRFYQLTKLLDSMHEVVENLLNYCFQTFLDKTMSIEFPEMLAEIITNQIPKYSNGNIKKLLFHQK
Cytochrome P450 2C19 (Homo sapiens), sequence (P33261 whole entry, looked up): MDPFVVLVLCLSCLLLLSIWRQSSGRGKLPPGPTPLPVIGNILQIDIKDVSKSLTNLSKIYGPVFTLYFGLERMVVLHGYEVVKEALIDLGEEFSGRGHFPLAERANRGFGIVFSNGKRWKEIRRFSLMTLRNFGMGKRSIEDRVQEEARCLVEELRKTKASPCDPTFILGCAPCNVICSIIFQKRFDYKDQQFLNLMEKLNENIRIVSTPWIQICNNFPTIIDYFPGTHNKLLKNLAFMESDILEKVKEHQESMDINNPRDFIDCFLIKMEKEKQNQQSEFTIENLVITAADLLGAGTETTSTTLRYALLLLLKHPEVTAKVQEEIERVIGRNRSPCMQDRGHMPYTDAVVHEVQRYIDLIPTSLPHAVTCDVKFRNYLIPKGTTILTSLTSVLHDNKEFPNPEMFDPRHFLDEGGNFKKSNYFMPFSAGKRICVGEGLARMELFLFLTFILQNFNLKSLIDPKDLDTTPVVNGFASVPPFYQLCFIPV
Cytochrome P450 2D6 (Homo sapiens), sequence (P10635 whole entry, looked up): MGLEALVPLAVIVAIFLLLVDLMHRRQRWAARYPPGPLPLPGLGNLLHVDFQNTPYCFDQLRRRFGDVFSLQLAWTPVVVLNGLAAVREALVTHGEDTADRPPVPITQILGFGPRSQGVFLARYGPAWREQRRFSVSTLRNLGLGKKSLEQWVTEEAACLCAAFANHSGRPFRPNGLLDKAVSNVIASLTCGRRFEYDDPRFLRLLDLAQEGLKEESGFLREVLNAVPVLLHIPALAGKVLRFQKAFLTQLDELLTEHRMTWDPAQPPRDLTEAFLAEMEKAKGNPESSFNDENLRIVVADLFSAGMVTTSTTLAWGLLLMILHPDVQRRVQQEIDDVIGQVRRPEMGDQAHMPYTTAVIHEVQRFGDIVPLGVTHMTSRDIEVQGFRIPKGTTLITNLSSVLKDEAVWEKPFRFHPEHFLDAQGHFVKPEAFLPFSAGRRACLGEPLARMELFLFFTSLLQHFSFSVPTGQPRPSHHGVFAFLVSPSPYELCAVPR
Cytochrome P450 1A2 (Homo sapiens), sequence (P05177 whole entry, looked up): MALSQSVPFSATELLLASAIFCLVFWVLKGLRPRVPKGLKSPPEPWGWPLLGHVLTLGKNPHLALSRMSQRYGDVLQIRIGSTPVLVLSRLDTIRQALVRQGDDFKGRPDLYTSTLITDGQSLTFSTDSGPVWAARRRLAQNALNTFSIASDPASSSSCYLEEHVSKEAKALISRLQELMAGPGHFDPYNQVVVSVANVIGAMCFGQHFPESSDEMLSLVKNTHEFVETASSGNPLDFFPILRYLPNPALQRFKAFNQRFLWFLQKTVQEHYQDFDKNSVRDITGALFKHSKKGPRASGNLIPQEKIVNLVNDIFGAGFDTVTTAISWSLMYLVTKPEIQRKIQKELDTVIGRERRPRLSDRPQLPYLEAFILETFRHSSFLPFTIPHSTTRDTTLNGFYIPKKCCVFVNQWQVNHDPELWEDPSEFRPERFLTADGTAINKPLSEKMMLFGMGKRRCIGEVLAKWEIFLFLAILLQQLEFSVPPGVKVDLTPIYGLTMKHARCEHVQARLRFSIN

Turning to `CCCCCCCCCCCCC(=O)N1CCCC[C@H]1CNC(=O)[C@@H](N)CCCCN`, the Potency in experiment [1] is > 46 µM (inactive); in experiment [2], > 46 µM (inactive); in experiment [4] it was 7.94 µM (active); in experiment [5] it was 50.1 µM (active). Further, the Potency entry in experiment [3], in [6], in experiment [7] and in experiment [8] was “inactive” in each case.

With `C[C@@H]1c2ccccc2CN1CC1=NCCN1`, the values for the Potency in experiment [1], in experiment [2] and in [5] were > 46 µM (inactive), > 46 µM (inactive) and 50.1 µM (active), respectively. Moreover, the Potency entry in [9], in experiment [3], in experiment [10], in [6], in experiment [7] and in experiment [8] was “inactive” in each case.

In the case of `Cc1cc(C)c(S(=O)(=O)Nc2cccc(C(F)(F)F)c2)c(C)c1`, the Potency in [1] was > 46 µM (inactive); in experiment [2], > 46 µM (inactive); in experiment [4], 3.16 µM (active). The Potency entry in experiment [9], in experiment [10], in [6], in [7] and in [8] was “inactive” throughout.

As to `COc1cc2c(cc1OC)C(c1ccc(N)cc1)=NNC(=O)C2`, the Potency in [1] and in [2] was > 46 µM (inactive) in each case. For the same compound, the Potency result in experiment [9], in experiment [3], in experiment [10], in [6], in [7] and in [8] was “inactive” throughout.

As for `CNC(=O)[C@H]1O[C@H](n2cnc3c(NCc4cccc(I)c4)ncnc32)[C@@H](O)[C@@H]1O`, the Potency in experiment [1] and in experiment [2] was > 46 µM (inactive) throughout. Moreover, the Potency entry in experiment [9], in experiment [10], in experiment [5], in [6], in [7] and in experiment [8] was “inactive” throughout.

As to `c1ccc(CN2CCC3(CCc4ccccc43)CC2)cc1`, the Potency in experiment [1] and in experiment [2] was > 46 µM (inactive) each time. The Potency entry in [6], in experiment [7] and in [8] was “inactive” in each case.

With `CC(C)[N+]1(C)[C@@H]2CC[C@H]1CC(OC(=O)[C@@H](CO)c1ccccc1)C2` (some centres not stated), the activity change, negative = inhibition was -0.347% (inactive) in experiment [11], -41.7% (active) in experiment [12], 1.72% (inactive) in [14] (at 25.7 µM (top of the series)) and -6.35% (inactive) in [14] (at 57.5 µM (top of the series)). Also, in experiment [13], the activity, negative = inhibition is 2.01% (inactive). For the same compound, the Potency entry in experiment [9], in experiment [3], in [6] and in experiment [7] was “inactive” throughout. Moreover, the max response in experiment [14] (setting [19]) is 2.23% and -7.97%; in [14] (setting [20]), 5.73% and -12.6%.

With `C[C@H](CCC(=O)O)[C@H]1CCC2C3CC[C@@H]4C[C@H](O)CC[C@]4(C)C3CC[C@@]21C` (some centres not stated), the parasite growth remaining, % of DMSO control (lower = more inhibition) in experiment [15] was 97.2%. The compound also showed a growth, % of control in experiment [16] of 98.2%. The Potency result in [7] and in experiment [8] was “inactive” each time.

`CC(=O)Nc1ccc(OC[C@@H](O)CNC(C)C)cc1`: the activity change, negative = inhibition in experiment [11] is 5.39% (inactive); in experiment [12] it was -18.7% (inactive); in experiment [14] (at 25.7 µM (top of the series)), -2.39% (inactive); in [14] (at 57.5 µM (top of the series)), -10.4% (inactive). The Potency entry in experiment [17], in [9], in [3], in experiment [5], in [6] and in experiment [7] was “inactive” each time. Further, the activity, negative = inhibition in [13] was 9.62% (inactive). The Potency in experiment [1] is > 20.6 µM (inactive) and > 46 µM (inactive); in experiment [2], > 20.6 µM (inactive) and > 46 µM (inactive); in experiment [18], 3.16 µM (active). Moreover, the max response in experiment [14] (setting [19]) was -2.07% and -0.999%; in [14] (setting [20]), -5.59% and -8.67%.

Take `COc1ccc2[nH]cc(CC(N)C(=O)O)c2c1` (configuration not stated): the Potency result in [10], in experiment [5], in experiment [6], in [7] and in experiment [8] was “inactive” throughout.

Values taken from PubChem BioAssay (NCATS).
